{"source": "PubChem BioAssay AID1460", "about": "(National Center for Advancing Translational Sciences (NCATS), 2008)", "note": "The campaign covered roughly 270,000 compounds. About 5,800 (2.1%) were called active. Another 16% or so got no clear call; they are omitted. Calls follow the shape of the dose curve; as a rule, active = well fitted inhibition curve with a large enough effect; inconclusive = small, poorly fitted or top-dose-only effect; inactive = flat fitted curve, though single readings scatter. The list comes from a sample in which actives are over-represented; it also holds similar structures and randomly drawn compounds. Entries that show only a call come without a potency. Potency is read from the fitted curve at half-maximal effect.", "data": [{"molecular_target": "Microtubule-associated protein tau (Homo sapiens) (UniProt P10636)", "sequence (P10636 561-689 P618L limits assumed)": "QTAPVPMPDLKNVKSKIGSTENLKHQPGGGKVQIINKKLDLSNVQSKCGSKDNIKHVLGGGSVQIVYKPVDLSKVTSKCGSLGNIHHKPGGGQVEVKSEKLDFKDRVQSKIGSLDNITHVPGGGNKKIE", "experiment": "qHTS for Inhibitors of Tau Fibril Formation, Thioflavin T Binding; also: nearly all actives have a fitted effect of over 55% in size", "conditions": "recombinant tau K18 P301L, heparin-induced fibrillization, ThT fluorescence; series mostly up to 57.4 µM", "how_it_was_run": "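Fibril formation assay: tau K18 P301L at 15 uM with trace Alexa 594 label, heparin inducer 20 uM, pH 7 sodium acetate buffer, 37 C for 6 hr; endpoint ThT signal.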", "values": [{"smiles": "COc1ccc(OC)c(CCNC(=O)CCCn2c(=O)c3cccn3c3cccnc32)c1", "Potency": "inactive"}, {"smiles": "Cc1nn(C)c(Oc2ccccc2)c1[N+](=O)[O-]", "Potency": "inactive"}, {"smiles": "Cc1c(Cl)cccc1NC(=O)C(=O)NCCc1csc2nc(-c3ccccc3F)nn12", "Potency": "inactive"}, {"smiles": "Cc1ccc(NC(=O)C2CCN(S(=O)(=O)c3cc(-c4noc(C)n4)ccc3C)CC2)c(C)c1", "Potency": "inactive"}, {"smiles": "Cc1ccc2c(c1)-c1c(cnn1CC(=O)Nc1ccccc1C#N)CO2", "Potency": "inactive"}, {"smiles": "CN1CCN(c2ccc(S(=O)(=O)Nc3ccccc3)cc2[N+](=O)[O-])CC1", "Potency": "inactive"}, {"smiles": "C/C(=N/Nc1nc(-c2ccccc2)c(CC(=O)O)s1)c1ccccc1", "Potency": "12.6 µM (active)"}, {"smiles": "COc1cccc(NC(=O)CSC2=Nc3ccccc3C3=NC(CC(=O)NC4CCCCC4)C(=O)N23)c1", "note": "(stereo not given)", "Potency": "inactive"}, {"smiles": "COc1ccc(C2C(=O)N(C3CCCCC3)CC(=O)N2Cc2ccccc2Cl)cc1OC", "note": "(stereo not given)", "Potency": "inactive"}, {"smiles": "COc1cccc(NC(=O)c2ccc3c(SCC(=O)O)c4c(nc3c2)CCCC4)c1", "Potency": "inactive"}, {"smiles": "CCOC(=O)C1=C(O)CSC1=Nc1cccc(Cl)c1", "Potency": "inactive"}, {"smiles": "Cc1cc(C=O)c(C)n1-c1ccc(NC2CCCCC2)c([N+](=O)[O-])c1", "Potency": "14.1 µM (active)"}, {"smiles": "Cc1cccc(C(=O)N2CCc3cc(CNC(=O)Cc4ccc(F)cc4)ccc32)c1", "Potency": "inactive"}, {"smiles": "CCN1CCc2c(C#N)c(NCc3ccccc3)nc(NCCO)c2C1", "Potency": "22.4 µM (active)"}, {"smiles": "CC(C)CCN(C(=O)Nc1ccc(Cl)c(Cl)c1)C(C)c1cccs1", "note": "(stereo not given)", "Potency": "inactive"}, {"smiles": "Oc1ccc(-c2csc(Nc3cccnc3)n2)cc1", "Potency": "15.8 µM (active)"}, {"smiles": "O=C(COc1ccccc1)OCc1cc(=O)n2nc(-c3cccs3)sc2n1", "Potency": "inactive"}, {"smiles": "CC(Nc1ccc(-c2nc(-c3ccco3)no2)cc1[N+](=O)[O-])c1ccccc1", "note": "(stereo not given)", "Potency": "inactive"}, {"smiles": "COc1cc(Br)cc(/C=N/c2ncn[nH]2)c1O", "Potency": "14.1 µM (active)"}, {"smiles": "Cc1ccc(NC(=O)c2ccc(CN3CC(=O)N4CCCCC4C3=O)cc2)c(Cl)c1", "note": "(stereo not given)", "Potency": "inactive"}, {"smiles": "Cc1oc2ncn(CC(C)C)c(=O)c2c1C(=O)N1CCN(c2ccccc2F)CC1", "Potency": "inactive"}, {"smiles": "CCCOc1cccc(C(=O)Nc2cccc(NC(=O)c3ccc(C(C)(C)C)cc3)c2)c1", "Potency": "inactive"}, {"smiles": "Cc1ccc(C(=O)NC(=S)Nc2ccccc2C)cc1", "Potency": "inactive"}, {"smiles": "CCc1nc(-c2cc(S(=O)(=O)N3CCN(c4ccc(OC)cc4)CC3)ccc2OC)no1", "Potency": "28.2 µM (active)"}, {"smiles": "CCCCN(CC)CCCNC(=O)Cn1ncc2c([nH]c3ccc(C)cc32)c1=O", "Potency": "inactive"}, {"smiles": "CCOc1ccc(-n2nc3ccc(NC(=O)c4ccc(OC)c(Cl)c4)cc3n2)cc1", "Potency": "inactive"}, {"smiles": "COc1cc(=O)[nH]c(=O)n1C(=O)Cc1ccccc1", "Potency": "inactive"}, {"smiles": "Nc1[nH][nH]c(=O)c1N=Nc1ccc2c(c1)OCO2", "Potency": "11.2 µM (active)"}, {"smiles": "COc1ccccc1CNC(=O)Cn1nc(C)c2nn(-c3ccc(Cl)cc3)c(C)c2c1=O", "Potency": "inactive"}, {"smiles": "Cc1ccc(-c2nc(Cn3c(=O)cc(-c4ccccc4)c4c(C)nn(C)c43)c(C)o2)cc1", "Potency": "inactive"}, {"smiles": "Cc1ccc(Nc2nnc(SCc3ccccc3)s2)cc1", "Potency": "inactive"}, {"smiles": "CCOC(=O)c1cc(Sc2ccccc2N)cc(C(=O)OCC)n1", "Potency": "inactive"}, {"smiles": "Cn1c(=O)oc2cc(S(=O)(=O)CCC(=O)NCCc3ccc(Cl)cc3)ccc21", "Potency": "inactive"}, {"smiles": "COC(=O)CCCC1=CC2=CC(=O)C(C)(OC(=O)c3cccs3)C(=O)C2=CN1CC(C)C", "note": "(stereo not given)", "activity, negative = inhibition": "-12.7% [at 11.5 µM] (inactive)"}, {"smiles": "O=C(Nc1ccc2nc(SCC(=O)N3CCCc4ccccc43)sc2c1)c1ccc(Cl)cc1", "Potency": "inactive"}, {"smiles": "O=c1cc(N2CCN(Cc3ccccc3)CC2)c(-c2ccccc2)n[nH]1", "Potency": "inactive"}, {"smiles": "O=C(N/N=C/c1ccc(Cl)cc1)c1nc2ccc([N+](=O)[O-])cc2c(=O)[nH]1", "Potency": "15.8 µM (active)"}, {"smiles": "Cc1ccc(C)c(N2C(=O)N(Cc3c(F)cccc3Cl)c3ccccc3S2(=O)=O)c1", "Potency": "inactive"}, {"smiles": "O=C(/C=C/c1ccccc1)c1ccccc1O", "Potency": "inactive"}, {"smiles": "COc1ccccc1C1=Nc2cccc3cccc(c23)N1", "Potency": "11.2 µM (active)"}, {"smiles": "CN(C)/C=C1/C(=O)Nc2ccccc21", "Potency": "inactive"}, {"smiles": "Cc1c(CNC(C)c2ccccc2)c(C(=O)O)c(C)n1Cc1c(F)cccc1Cl", "note": "(stereo not given)", "Potency": "inactive"}, {"smiles": "Cc1ccc(N2NC(=O)/C(=C/C=C/c3ccco3)C2=O)cc1C", "Potency": "10 µM (active)"}, {"smiles": "COc1ccccc1CC(=O)Nc1ccc([N+](=O)[O-])cc1OC", "Potency": "inactive"}, {"smiles": "COc1ccccc1NC(=O)C1=C(C)Nc2nc(SCC(=O)c3ccc(C)cc3)nn2C1c1ccccc1C", "note": "(stereo not given)", "Potency": "inactive"}, {"smiles": "O=C(/C=C/Nc1ccccc1OC(F)(F)F)C(F)(F)F", "Potency": "inactive"}, {"smiles": "Cc1cc(C)n(-c2ccc(C(=O)O)cc2[N+](=O)[O-])n1", "Potency": "inactive"}, {"smiles": "CCn1cc(C(=O)OCC(=O)Nc2cc(C)cc(C)c2)c(=O)c2ccc(C)nc21", "Potency": "inactive"}, {"smiles": "COc1ccc(C(=O)c2oc3ccccc3c2NC(=O)COc2cccc(C)c2)cc1", "Potency": "inactive"}, {"smiles": "CCC1S/C(=N/N=C/c2ccco2)NC1=O", "note": "(stereo not given)", "Potency": "inactive"}, {"smiles": "COC(=O)c1scc(-c2ccccc2)c1S(=O)(=O)Nc1ccccc1", "Potency": "inactive"}, {"smiles": "Cc1c2cnn(-c3ccccc3)c(=O)c2c(C)n1C(C)C(=O)Nc1ccc(Br)cc1F", "note": "(stereo not given)", "Potency": "inactive"}, {"smiles": "COc1ccc(S(=O)(=O)NCC(c2ccc(N(C)C)cc2)N2CCCC2)cc1", "note": "(stereo not given)", "Potency": "inactive"}, {"smiles": "Oc1ccc(/C=N/Nc2nc(-c3ccccc3F)nc3ccccc23)c(O)c1", "Potency": "4.47 µM (active)"}, {"smiles": "COc1ccc(OC)c(NC(=O)CSC2=Nc3ccccc3C3=NC(CC(=O)NCc4ccc(F)cc4)C(=O)N23)c1", "note": "(stereo not given)", "Potency": "inactive"}, {"smiles": "CSc1ncc(C(=O)NCc2ccccc2Cl)c(C(F)(F)F)n1", "Potency": "inactive"}, {"smiles": "CCCCN(C)c1nnc(NC(=O)Nc2ccc(Br)c(C)c2)s1", "Potency": "inactive"}, {"smiles": "Fc1ccc(Nc2nnns2)cc1", "Potency": "28.2 µM (active)"}, {"smiles": "CC/C(O)=N\\S(=O)(=O)c1ccc(N=NN(C)C)cc1", "Potency": "inactive"}, {"smiles": "CCOc1ccccc1C(=O)NCC(c1ccc(N(C)C)cc1)N1CCCC1", "note": "(stereo not given)", "Potency": "inactive"}, {"smiles": "Cc1ccc(C(=O)CC2(O)C(=O)N(CCc3ccccc3)c3ccc(Br)cc32)cc1", "note": "(stereo not given)", "Potency": "inactive"}, {"smiles": "CCOC(=O)c1cnc2[nH]c3ccccc3n2c1=O", "Potency": "inactive"}, {"smiles": "CCc1ccccc1NC(=O)c1ccc(F)c(S(=O)(=O)NC2CCCCCC2)c1", "Potency": "inactive"}, {"smiles": "COC(=O)CC1=NN(c2ccccc2)C(=O)C1", "Potency": "inactive"}, {"smiles": "CCOc1ccc(/C=N/NC(=O)CSc2ccccn2)cc1O", "Potency": "inactive"}]}]}
